# Measurements taken from ChEMBL document CHEMBL1157539, “Thousands of chemical starting points for antimalarial lead identification” (Nature, 2010).
# Tested on: Plasmodium falciparum
# Assay: GSK_TCMDC: Inhibition of Plasmodium falciparum Dd2 in whole red blood cells, using parasite LDH activity as an index of growth. Test compounds present at 2uM
# Format: functional
row,Structure (SMILES),Inhibition [%]
1,CC(C)CCN(Cc1cncn1Cc1cccc(Cl)c1)C(=O)c1cncc(-c2ccccc2)c1,0
2,CN(C)Cc1cccc(-c2ccc(NC(=O)c3ccc4c(=O)n(Cc5ccoc5)cnc4c3)cc2)c1,9
3,Nc1cccc(CNCc2cccc(-c3ccc(-c4nc5ccccc5[nH]4)cc3)c2)c1.O=C(O)C(F)(F)F,92
4,CCN1CCN(CCCCNc2c3ccccc3nc3ccccc23)CC1.Cl,0
5,CNC(=O)NC1=NC(C)(C)N(OCCCOc2cc(Cl)c(Cl)cc2Cl)C(N)=N1,2
6,CCCc1nc2c(N3CC(NC(=O)/C=C/c4ccccc4)C3)cccc2n1C1CC1,68
7,C=C[C@]1(C)C[C@@H](OC(=O)CSC2CN3CCC2C3)[C@@]2(C)C3C(=O)CC[C@@]3(CC[C@H]2C)[C@@H](C)[C@@H]1O.Cl (stereo partly specified),75
8,COc1cc(Cc2cnc(N)nc2N)ccc1OCc1ccc(F)c(F)c1,31
9,Cc1c(C)n(C2CCCC2)c2ncnc(OC3CCN(CC(=O)NC4CC4)CC3)c12,92
10,Cc1cccn2c(=O)c3cc(C(=O)NCc4cccnc4)c(=N)n(CCc4ccccc4)c3nc12,38
11,Cc1ccc(-c2cc(C(=O)Nc3ccc(S(=O)(=O)N(C)Cc4ccccc4)cc3)[nH]n2)c(O)c1,67
12,COc1ccc(C)c(Nc2ccnc(Nc3cccc(-c4nc5ccccc5[nH]4)c3)n2)c1.Cl,35
13,CC[C@H]1CN2CCc3c([nH]c4ccccc34)[C@@H]2C[C@@H]1CC1c2cc(OC)c(OC)cc2CCN1C.Cl (stereo partly specified),45
14,CC(C)(C)CC(=O)Nc1ccc(Nc2cc(-c3ccncc3)cc3ncc(C(N)=O)cc23)cc1,85
15,COc1ccc(CN2CCCN(Cc3cccc(NC(=O)c4ccc(-c5ccccc5)cc4)c3)CC2)cc1.O=C(O)C(F)(F)F,24
16,COc1cc(-c2cc3cc(Cl)c(Cl)cc3[nH]2)ccc1C(=O)NCCC1CCCN1C.O=C(O)C(F)(F)F (stereo unspecified),41
17,CC1CCN(c2nc(C(=O)Nc3ccc(F)cc3C(F)(F)F)c(C(C)C)s2)CC1.O=C(O)C(F)(F)F,66
18,Cc1[nH]c(C)c(-c2ccc(OCc3ccc(F)cc3)cc2)c(=O)c1Br,97
19,CCOc1ccc(NC(=O)c2cccc(CN3CCCN(Cc4cccc(O)c4)CC3)c2)cc1.O=C(O)C(F)(F)F,23
20,CCCCCCNC(=O)C1Cc2c([nH]c3cc(Cl)ccc23)C2(CCN(CCC)CC2)N1 (stereo unspecified),18
21,COc1cc([N+](=O)[O-])ccc1NC(=O)Nc1ccc(OC(F)(F)F)cc1,72
22,COc1nc(Nc2cccc(C)c2)nc(OC)n1,0
23,C=CCOC(=O)N1CCC(CNCc2cccc(-c3cccc(-c4nc5ccccc5[nH]4)c3)c2)C1.O=C(O)C(F)(F)F (stereo unspecified),46
24,COc1cc(C)c(NC(=O)c2cccc3c(=O)c(C)c(-c4ccccc4)oc23)cc1OC,32
25,CC(C)NCc1cccc(-c2cccc(NC(=O)c3cccc(C#N)c3)c2)c1.O=C(O)C(F)(F)F,22
26,CCCCCCN1CCCN(Cc2ccc(C(=O)Nc3ccc(Cl)cc3)cc2)CC1.O=C(O)C(F)(F)F,54

# Tested on: HepG2
# Assay: GSK_TCMDC: Percent inhibition of human HepG2 cell line. Test compounds present at 10uM.
# Format: functional
row,Structure (SMILES),Inhibition [%]
1,CC(=O)NCCNc1cc(N2CCc3ncnc(Nc4ccc(OCc5c(F)cccc5F)c(Cl)c4)c3C2)ncn1,55
2,NC(=O)c1ccc(C(=O)Nc2cccc(-c3csc(-c4nc5ccccc5[nH]4)c3)c2)cc1,14
3,CC(C)S(=O)(=O)N1CCN(Cc2ccc3c(c2)nc(NC(=O)c2ccsc2)n3C[C@H](O)c2ccccc2)CC1,56
4,O=C1C(=Cc2cc(Cc3ccccc3)ccc2O)SC(=S)N1Cc1ccccc1,16
5,CCCCCCCc1c(C)nc2c(OC)cccc2c1O,0
6,CCC[C@@H]([C@@H](CC1CCCCC1)C(=O)N[C@H](C(=O)Nc1nccs1)C(C)(C)SCCNC(=O)OCc1ccccn1)N(O)C=O,17
7,CCCC(CNCc1cccc(SC(F)(F)F)c1)CNc1cc(=O)c2ccccc2[nH]1 (stereo unspecified),5
8,Cc1ccc(NC(=O)c2ccc(CN3CCCN(CCC(C)C)CC3)cc2)cc1F.O=C(O)C(F)(F)F,40
9,Cc1ccc2[nH]c3c(c2c1)CC(C(=O)NCCC(C)C)NC31CCN(Cc2ccccc2)CC1 (stereo unspecified),15
10,CCCCCCCn1c(=N)n(CC(O)c2ccc(Cl)c(Cl)c2)c2ccccc21.Cl (stereo unspecified),99
11,O=C(/C=C/c1ccccc1O)NCCCCCN1CCC(c2c[nH]c3ccccc23)CC1,7
12,Cc1cc(N2CCCC2)nc(Nc2ccc(NC(=O)c3ccco3)cc2)n1,23
13,O=C(/C=C/c1ccc(Cl)c(Cl)c1)NCCC(CN1CCC(c2c[nH]c3ccccc23)CC1)c1ccccc1 (stereo unspecified),84
14,Cl.c1cc2[nH]c(CCCCc3nc4cc(C5=N[C@H]6CCCC[C@H]6N5)ccc4[nH]3)nc2cc1C1=N[C@H]2CCCC[C@H]2N1,5
15,CC(C)CCN(Cc1cncn1Cc1cccc(Cl)c1)C(=O)c1cncc(-c2ccccc2)c1,9
16,CN(C)Cc1cccc(-c2ccc(NC(=O)c3ccc4c(=O)n(Cc5ccoc5)cnc4c3)cc2)c1,54
17,Nc1cccc(CNCc2cccc(-c3ccc(-c4nc5ccccc5[nH]4)cc3)c2)c1.O=C(O)C(F)(F)F,0
18,CCN1CCN(CCCCNc2c3ccccc3nc3ccccc23)CC1.Cl,22
19,CNC(=O)NC1=NC(C)(C)N(OCCCOc2cc(Cl)c(Cl)cc2Cl)C(N)=N1,7
20,CCCc1nc2c(N3CC(NC(=O)/C=C/c4ccccc4)C3)cccc2n1C1CC1,1

row,Structure (SMILES),Inhibition [%]
1,C=C[C@]1(C)C[C@@H](OC(=O)CSC2CN3CCC2C3)[C@@]2(C)C3C(=O)CC[C@@]3(CC[C@H]2C)[C@@H](C)[C@@H]1O.Cl (stereo partly specified),18
2,COc1cc(Cc2cnc(N)nc2N)ccc1OCc1ccc(F)c(F)c1,10
3,Cc1c(C)n(C2CCCC2)c2ncnc(OC3CCN(CC(=O)NC4CC4)CC3)c12,13
4,Cc1cccn2c(=O)c3cc(C(=O)NCc4cccnc4)c(=N)n(CCc4ccccc4)c3nc12,0
5,Cc1ccc(-c2cc(C(=O)Nc3ccc(S(=O)(=O)N(C)Cc4ccccc4)cc3)[nH]n2)c(O)c1,34
6,COc1ccc(C)c(Nc2ccnc(Nc3cccc(-c4nc5ccccc5[nH]4)c3)n2)c1.Cl,27
7,CC[C@H]1CN2CCc3c([nH]c4ccccc34)[C@@H]2C[C@@H]1CC1c2cc(OC)c(OC)cc2CCN1C.Cl (stereo partly specified),31
8,CC(C)(C)CC(=O)Nc1ccc(Nc2cc(-c3ccncc3)cc3ncc(C(N)=O)cc23)cc1,5
9,COc1ccc(CN2CCCN(Cc3cccc(NC(=O)c4ccc(-c5ccccc5)cc4)c3)CC2)cc1.O=C(O)C(F)(F)F,37
10,COc1cc(-c2cc3cc(Cl)c(Cl)cc3[nH]2)ccc1C(=O)NCCC1CCCN1C.O=C(O)C(F)(F)F (stereo unspecified),20
11,CC1CCN(c2nc(C(=O)Nc3ccc(F)cc3C(F)(F)F)c(C(C)C)s2)CC1.O=C(O)C(F)(F)F,5
12,Cc1[nH]c(C)c(-c2ccc(OCc3ccc(F)cc3)cc2)c(=O)c1Br,16
13,CCOc1ccc(NC(=O)c2cccc(CN3CCCN(Cc4cccc(O)c4)CC3)c2)cc1.O=C(O)C(F)(F)F,22
14,CCCCCCNC(=O)C1Cc2c([nH]c3cc(Cl)ccc23)C2(CCN(CCC)CC2)N1 (stereo unspecified),8
15,COc1cc([N+](=O)[O-])ccc1NC(=O)Nc1ccc(OC(F)(F)F)cc1,14
16,COc1nc(Nc2cccc(C)c2)nc(OC)n1,46
17,C=CCOC(=O)N1CCC(CNCc2cccc(-c3cccc(-c4nc5ccccc5[nH]4)c3)c2)C1.O=C(O)C(F)(F)F (stereo unspecified),16
18,COc1cc(C)c(NC(=O)c2cccc3c(=O)c(C)c(-c4ccccc4)oc23)cc1OC,96
19,CC(C)NCc1cccc(-c2cccc(NC(=O)c3cccc(C#N)c3)c2)c1.O=C(O)C(F)(F)F,12
20,CCCCCCN1CCCN(Cc2ccc(C(=O)Nc3ccc(Cl)cc3)cc2)CC1.O=C(O)C(F)(F)F,50
